The panel holds about 79,000 compounds, 15% with a hit somewhere; the sample as a whole holds those more often. Calls of active or inactive are those of the source. Rule as the data show it: active = growth inhibition above about 70%; inactive = the rest.
Experiments:
[1] = NCI Yeast Anticancer Drug Screen. Data for the rad52 strain (AID 147);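 also: 0% = growth of vehicle-treated control cultures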; settings: S. cerevisiae rad52 mutant growth inhibition, active compounds read high
Outline: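 Read-out: growth inhibition versus vehicle-treated controls. Cells were a DNA repair-deficient yeast strain treated with compounds.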

[2] = NCI Yeast Anticancer Drug Screen. Data for the wt1 strain (AID 149);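 also: 0% = growth of vehicle-treated wt1 cultures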; settings: S. cerevisiae wt1 strain (SPY 50644) growth inhibition, active compounds read high
Outline: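 Readout: yeast growth inhibition, normalised to vehicle controls, in the wt1 strain exposed to test compounds.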

[3] = NCI Yeast Anticancer Drug Screen. Data for the rad50EPP+ strain (AID 151);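 also: 0% = growth of vehicle-treated control cultures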; settings: S. cerevisiae rad50 mutant strain, active compounds read high
Outline: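 Growth inhibition read against vehicle controls in rad50EPP+ yeast, a strain altered in DNA damage repair, after compound exposure.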

[4] = NCI Yeast Anticancer Drug Screen. Data for the mgt1 strain (AID 153); settings: S. cerevisiae mgt1 mutant growth inhibition, active compounds read high
Outline: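 mgt1 yeast grown with test compound; read-out is growth inhibition versus vehicle-treated cultures.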

[5] = NCI Yeast Anticancer Drug Screen. Data for the rad50 strain (AID 155);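 also: 0% = growth of vehicle-only cultures of the same strain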; settings: S. cerevisiae rad50 strain growth inhibition, active compounds read high
Outline: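 Compounds were tested on a yeast strain with an engineered DNA damage repair alteration; the reported value is growth inhibition normalised to vehicle treatment.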

[6] = NCI Yeast Anticancer Drug Screen. Data for the mec2-1 strain (AID 157); settings: S. cerevisiae mec2-1 strain, active compounds read high
Outline: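 Yeast mec2-1 mutant treated with compound. Readout: growth inhibition vs vehicle controls.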

[7] = NCI Yeast Anticancer Drug Screen. Data for the rad14 strain (AID 159);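 also: 0% = growth of vehicle-treated control cultures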; settings: S. cerevisiae rad14 strain growth inhibition, active compounds read high
Outline: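 Compound-treated yeast with a defined DNA-repair lesion; growth inhibition normalised to vehicle-treated cultures.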

[8] = NCI Yeast Anticancer Drug Screen. Data for the sgs1 mgt1 strain (AID 161);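 also: 0% = growth of cultures given vehicle only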; settings: S. cerevisiae sgs1 mgt1 strain, active compounds read high
Outline: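 Mutant yeast exposed to compound; growth scored against vehicle-only wells.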

[9] = NCI Yeast Anticancer Drug Screen. Data for the CLN2oe strain (AID 163);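 also: 0% = growth of vehicle-only control cultures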; settings: S. cerevisiae CLN2oe strain, active compounds read high
Outline: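 Read-out: yeast growth inhibition, expressed relative to vehicle-only controls. The strain bears an engineered cell-cycle alteration.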

[10] = NCI Yeast Anticancer Drug Screen. Data for the cln2 rad14 strain (AID 165);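 also: 0% = growth equal to vehicle treated cultures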; settings: S. cerevisiae cln2 rad14 strain, active compounds read high
Outline: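 cln2 rad14 yeast strain; compound exposure; growth inhibition read vs vehicle controls.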

[11] = NCI Yeast Anticancer Drug Screen. Data for the bub3 strain (AID 167); settings: S. cerevisiae bub3 mutant strain, active compounds read high
Outline: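 Growth of a checkpoint-deficient yeast mutant is measured after compound exposure. Values represent inhibition relative to vehicle.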

[12] = NCI Yeast Anticancer Drug Screen. Data for the wt2 strain (AID 169);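 also: 0% = growth of vehicle-treated yeast cultures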; settings: S. cerevisiae wt2 strain growth inhibition, active compounds read high
Outline: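 Read-out: growth inhibition versus vehicle-treated control cultures after compound exposure of the yeast strain.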

[13] = NCI Yeast Anticancer Drug Screen. Data for the mlh1 strain (AID 171);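 also: 0% = growth of vehicle-treated control cultures of the same strain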; settings: S. cerevisiae mlh1 strain growth inhibition, active compounds read high
Outline: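 Read-out: growth inhibition versus vehicle controls. Strain: engineered yeast with a defined DNA repair or cell cycle defect, compound-treated.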

[14] = NCI Yeast Anticancer Drug Screen. Data for the sgs1 strain (AID 173);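 also: 0% = growth of vehicle-only control cultures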; settings: S. cerevisiae sgs1 mutant, active compounds read high
Outline: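 Read-out: yeast growth inhibition relative to vehicle controls, following compound exposure of a strain with a defined DNA repair/cell cycle alteration.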

[15] = NCI Yeast Anticancer Drug Screen. Data for the mlh1 rad18 strain (AID 175); settings: S. cerevisiae mlh1 rad18 strain growth inhibition, active compounds read high
Outline: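 Yeast w/ defined DNA-repair lesions; compound exposure; growth vs vehicle controls → % inhibition.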

[16] = NCI Yeast Anticancer Drug Screen. Data for the rad18 strain (AID 177); settings: S. cerevisiae rad18 mutant growth inhibition, active compounds read high
Outline: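 Readout: growth inhibition vs vehicle controls. Cells: genetically altered yeast strain, DNA repair defect.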

[17] = at 5.0 µM (retest, dose inferred, filed as 0.5)
[18] = at 50.0 µM (retest, dose inferred, filed as 5.0)

Measured: growth inhibition

O=[N+]([O-])c1cccc2nc3ccccc3c(NCCCn3ccnc3[N+](=O)[O-])c12
inactive: [1]; at 1.2 µM 53% | [1]; at 3.7 µM 65% | [2]; at 1.2 µM -6% | [2]; at 3.7 µM 24% | [2]; at 11.0 µM 37% | [2]; at 33.0 µM 64% | [3]; at 1.2 µM 24% | [3]; at 3.7 µM 37% | [3]; at 11.0 µM 58% | [4]; at 1.2 µM 17% | [4]; at 3.7 µM 28% | [4]; at 11.0 µM 38% | [4]; at 33.0 µM 55% | [5]; at 1.2 µM 23% | [5]; at 3.7 µM 63% | [5]; [17] 24% | [6]; at 1.2 µM 29% | [6]; at 3.7 µM 55% | [6]; [17] 16% | [7]; at 1.2 µM 17% | [8]; [17] 54% | [9]; at 1.2 µM 5% | [9]; at 3.7 µM 27% | [9]; at 11.0 µM 46% | [10]; [17] 52% | [11]; at 1.2 µM -15% | [11]; at 3.7 µM -12% | [11]; [17] 11% | [11]; at 11.0 µM 11% | [11]; at 33.0 µM 51% | [11]; at 50.0 µM 58.4% | [12]; at 1.2 µM -16% | [12]; at 3.7 µM -9% | [12]; at 11.0 µM 19% | [13]; at 1.2 µM 17% | [13]; at 3.7 µM 33% | [13]; at 11.0 µM 47% | [14]; at 1.2 µM 61% | [15]; [17] 26%
active: [1]; at 11.0 µM 86% | [1]; at 33.0 µM 94% | [1]; at 100.0 µM 97% | [2]; at 100.0 µM 86% | [3]; at 33.0 µM 83% | [3]; at 100.0 µM 90% | [4]; at 100.0 µM 82% | [5]; at 11.0 µM 86% | [5]; at 33.0 µM 94% | [5]; [18] 94% | [5]; at 50.0 µM 80% | [5]; at 100.0 µM 96% | [6]; at 11.0 µM 88% | [6]; at 33.0 µM 96% | [6]; [18] 98% | [6]; at 50.0 µM 87.5% | [6]; at 100.0 µM 97% | [7]; at 3.7 µM 73% | [7]; at 11.0 µM 95% | [7]; at 33.0 µM 97% | [7]; at 100.0 µM 98% | [8]; [18] 94% | [8]; at 50.0 µM 85% | [9]; at 33.0 µM 82% | [9]; at 100.0 µM 92% | [10]; [18] 97% | [10]; at 50.0 µM 87.4% | [11]; [18] 78% | [11]; at 100.0 µM 88% | [12]; at 33.0 µM 74% | [12]; at 100.0 µM 88% | [13]; at 33.0 µM 75% | [13]; at 100.0 µM 92% | [14]; at 3.7 µM 74% | [14]; at 11.0 µM 85% | [14]; at 33.0 µM 90% | [14]; at 100.0 µM 93% | [15]; [18] 98% | [15]; at 50.0 µM 79.2% | [16]; at 1.2 µM 90% | [16]; at 3.7 µM 94% | [16]; at 11.0 µM 95% | [16]; at 33.0 µM 96% | [16]; at 100.0 µM 96%

From PubChem BioAssay (NCI)
